Activity calls are given as the source filed them. No rule for the calls is given here.
These compounds were tested against Pantothenate synthetase (Mycobacterium tuberculosis (strain ATCC 25618 / H37Rv)) (UniProt P9WIL5) (assay: Recombinant Mtb pantothenate synthetase (PanC) inhibitors, coupled enzyme, confirmatory (AID 375;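 also: 0% = full reaction with vehicle and 100% = no enzyme background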)). Conditions: coupled enzyme assay; at 10 µM, stronger effect = higher value.
Pantothenate synthetase (Mycobacterium tuberculosis (strain ATCC 25618 / H37Rv)), sequence (P9WIL5 whole entry, looked up): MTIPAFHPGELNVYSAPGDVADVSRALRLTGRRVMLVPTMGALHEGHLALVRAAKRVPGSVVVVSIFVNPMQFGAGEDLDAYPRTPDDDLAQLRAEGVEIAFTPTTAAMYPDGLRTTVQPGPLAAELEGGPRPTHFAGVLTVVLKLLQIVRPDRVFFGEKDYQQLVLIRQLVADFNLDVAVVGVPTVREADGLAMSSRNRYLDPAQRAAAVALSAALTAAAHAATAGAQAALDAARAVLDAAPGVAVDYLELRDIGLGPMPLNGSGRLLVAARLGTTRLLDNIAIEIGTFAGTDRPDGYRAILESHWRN

SMILES | inhibition
Cc1nc2cc(NC(=O)N3c4ccccc4CC3C)ccc2o1 (stereo not given) | 0% (inactive)
COCC(C)NC(=O)CCS(=O)(=O)c1nc(-c2ccc(OC)cc2)cc(C(F)(F)F)n1 (stereo not given) | 0% (inactive)
COCCn1c(SCC(=O)Nc2cccc(OC)c2)nnc1-c1ccccc1 | 4% (inactive)
CC(C)c1nnc(SCC(=O)NCc2ccco2)n1C | 0% (inactive)
CCCc1cc(=O)oc2cc(C)cc(OC(=O)c3ccco3)c12 | 0% (inactive)
CC(=O)Nc1ccc(NS(=O)(=O)c2ccc(Cl)c(C(=O)O)c2)cc1 | 1% (inactive)
Oc1ccc2cccnc2c1 | 7% (inactive)
CCCCCCNC(=O)Cc1c(O)c2ccccc2[nH]c1=O | 5% (inactive)
CCCN1CCN(CCCNC(=O)Cn2nc(-c3ccc(Cl)cc3)ccc2=O)CC1 | 0% (inactive)
Cc1ccc(/C=N/n2nnnc2N)o1 | 0% (inactive)
C=CCC(Nc1ccco1)c1ccccc1 (stereo not given) | 1% (inactive)
O=C(O)c1ccc(C2SCC(=O)N2Cc2ccccc2)cc1 (stereo not given) | 2% (inactive)
O=C(CSc1ncnc2ccccc12)NCCCO | 0% (inactive)
COc1cccc(-n2c(SCC(=O)OC(C)C)nnc2-c2cccnc2)c1 | 2% (inactive)
COc1ccc(OCc2nc(C#N)c(N3CCN(c4ccc(OC)cc4)CC3)o2)cc1 | 2% (inactive)
O=C(OCn1nnc2ccccc2c1=O)C1CCN(S(=O)(=O)c2cccs2)CC1 | 0% (inactive)
COc1ccc([C@@H]2Sc3ccccc3N(CCN(C)C)C(=O)[C@@H]2OC(C)=O)cc1 | 2% (inactive)
Cc1cc(OC(=O)N2CCOCC2)cc(C)c1Cl | 0% (inactive)
Cn1c(/C=N/n2cnnc2)nc2ccccc21 | 2% (inactive)
O=C1c2ccccc2CN1CCNS(=O)(=O)c1ccc(Cl)cc1 | 9% (inactive)

SMILES | inhibition
CCCc1n[nH]c2c1/C(=N/O)CC(c1ccccc1)C2 (stereo not given) | 8% (inactive)
COCCn1c(SCC(=O)Nc2cccc(OC)c2)nnc1-c1ccc(Cl)cc1 | 3% (inactive)
COc1cc(CN2CCN(C(=O)CC(C)C)CC2)cc(OC)c1O | 0% (inactive)
CCOc1cc(C2C(C#N)=C(N)Oc3n[nH]c(CC)c32)ccc1OCCN1CCOCC1 (stereo not given) | 0% (inactive)
COc1cccc(C2C(C(=O)c3cc4ccccc4o3)=C(O)C(=O)N2CCN(C)C)c1OC (stereo not given) | 1% (inactive)
COc1ccc(N2CCN(C(=O)CSc3nnc4n3C(C)(C)Cc3ccccc3-4)CC2)cc1 | 0% (inactive)
COc1cccc(NS(=O)(=O)c2cc(C)sc2C)c1 | 0% (inactive)
Cc1occc1-c1nnc(SCC(=O)N2CCc3ccccc32)o1 | 0% (inactive)
COc1ccccc1C(=O)N1CCN(C(=O)COc2cccc(C)c2)CC1 | 3% (inactive)
CCOC(=O)C1CCCN(CC(=O)NC2CC2)C1 (stereo not given) | 6% (inactive)
CCOc1ccc(NC(=O)CN2CCN(CC(=O)c3ccc(OCC)cc3)CC2)cc1 | 4% (inactive)
O=c1c2ccccc2nc(SCc2cn3ccsc3n2)n1-c1ccc(F)cc1 | 0% (inactive)
CCOc1ccc(C2C=C(c3ccc(F)cc3)Nc3ncnn32)cc1 (stereo not given) | 9% (inactive)
CCOc1ccc(NC(=O)CSc2nccn2C)cc1 | 6% (inactive)
Cc1cc(NC(=O)CSc2nc3c(c(-c4cccnc4)c2C#N)CCC3)no1 | 0% (inactive)
CCOC(=O)N1CCN(CC(=O)Nc2c(C(=O)OC)[nH]c3cccc(Cl)c23)CC1 | 0% (inactive)
CC(C)N(C(=O)N1CCC(c2nc(-c3ccncc3)no2)CC1)C(C)C | 0% (inactive)
COc1ccc(OCCSc2nc3ccccc3n2CC(=O)O)cc1 | 2% (inactive)
CCOC(=O)c1[nH]c2ccc(Br)cc2c1NC(=O)CNC | 4% (inactive)
COCCNc1nc(C(C)(C)C)nc2c1nnn2Cc1ccccc1Cl | 0% (inactive)

Reference: PubChem BioAssay
